system: HepG2; experiment: GSK_TCMDC: Percent inhibition of human HepG2 cell line. Test compounds present at 10uM.; assay type: functional

Row | SMILES | Inhibition [%]
1 | CCN1CCC(N(Cc2ccc(-c3ccc(C(F)(F)F)cc3)cc2)C(=O)Cn2c(CCc3cccc(F)c3F)cc(=O)c3cn(C)nc32)CC1.O=C(O)C(O)C(O)C(=O)O | 27
2 | CC(C)Cn1c(Sc2ccc(C#N)c([N+](=O)[O-])c2)nnc1-c1cccc(Cl)c1 | 24
3 | O=[N+]([O-])c1cccc(C=NNc2nc(=Nc3ccccc3)[nH]c(=Nc3ccccc3)[nH]2)c1 | 10
4 | Cc1cc(=NN=Cc2ccccc2F)c2ccccc2[nH]1 | 14
5 | O=C(CNC(=O)c1ccc(O)cc1)Nc1ccc(-c2cccc(-c3nc4cc(C(F)(F)F)ccc4[nH]3)c2)cc1 | 26
6 | Br.CCCC1N=C(N)N=C(N)N1c1ccc(C)c(C)c1 (stereo not given) | 7
7 | CC(C)C[C@@H](C(=O)Nc1ccc(Cc2ccc(NC(=O)[C@H](CC(C)C)N(C)C(=O)OC(C)(C)C)cc2)cc1)N(C)C(=O)OC(C)(C)C | 17
8 | COc1ccc(-c2ccc(NC(=O)c3cccc(Cl)c3)cc2)cc1CN1CCCC1.O=C(O)C(F)(F)F | 35
9 | OC(CNCCc1ccccc1)Cn1c2ccc(Cl)cc2c2cc(Cl)ccc21 (stereo not given) | 53
10 | Fc1ccc(Nc2ccnc3cc(-c4cccc(CN5CCCCC5)c4)ccc23)c(Cl)c1 | 3
11 | Br.CCCCCCn1c2c(c(=N)c3c1CCC3)CCC2 | 32
12 | COc1ccc(-c2nonc2NC(=O)c2cccc(Cl)c2)cc1OC | 41
13 | COc1cc(CN=C(S)NN=C(C)c2ccccn2)cc(OC)c1OC | 45
14 | COc1ccc2nccc([C@@H](O)CN3CCC(NCc4cc5c(F)ccc(F)c5[nH]4)CC3)c2n1.CS(=O)(=O)O | 22
15 | COc1ccc2ncc(F)c(CCN3CCC[C@H](CNCc4ccc5c(n4)NC(=O)CS5)C3)c2n1.Cl | 16
16 | O=C(/C=C/c1ccc(Cl)cc1)NCCCCCN1CCC(c2c[nH]c3ccccc23)CC1 | 42
17 | CCCOc1ccc(N2C(N)=NC(N)=NC2(C)C)cc1.Cl | 1
18 | CC1CN(c2cnn(Cc3cccc(NC(=O)Nc4cccc(C(F)(F)F)c4)c3)c(=O)c2Cl)CC(C)N1.O=C(O)C(F)(F)F (stereo not given) | 19
19 | Cc1cc(NC(=O)NCCN2CCC(NC(=O)c3ccc(C(F)(F)F)cc3)CC2)c2ccccc2n1.O=C(O)C(F)(F)F | 3
20 | Cc1ccc(Nc2nc(C)cc(NC3CC3)n2)cc1 | 0

Row | SMILES | Inhibition [%]
21 | CS(=O)(=O)NCCCNCc1cccc(-c2ccc(-c3nc4cc(C(F)(F)F)ccc4[nH]3)cc2)c1.O=C(O)C(F)(F)F | 17
22 | O=C(Nc1ccc(OC2CCN(Cc3ccc(F)cc3)C2)c(Cl)c1)c1ccsc1.O=C(O)C(F)(F)F (stereo not given) | 26
23 | COc1cc(C)cc(CN2CCC(Cc3ccccc3)CC2)c1O | 35
24 | Cc1cc(C(F)(F)F)cc(-n2ncc(-c3ccc(C(=O)NCCNCc4ccccc4)cc3)c2N)n1.O=C(O)C(F)(F)F | 98
25 | CO/C(=C\C=C\c1cc2cc(Cl)c(Cl)cc2[nH]1)C(=O)NCCCN1CCCC[C@H]1C | 41
26 | Nc1cc(-c2ccc(-c3cccs3)s2)nc2ccccc12 | 32
27 | CCOC(=O)NCC(=O)Nc1cccc(-c2cccc(-c3nc4cccc(C)c4[nH]3)c2)c1 | 14
28 | O=C(Nc1cccc(C(F)(F)F)c1)c1cccc(S(=O)(=O)NCC2CCCN2CC2CCCCC2)c1.O=C(O)C(F)(F)F (stereo not given) | 6
29 | C#CC(C)(CO)N1CCCC1 (stereo not given) | 10
30 | CC(C)N1CCN(C(CN2CCN(CCCOc3ccccc3-c3ccccc3)CC2)c2ccc(F)cc2)CC1.Cl (stereo not given) | 98
31 | O=C(NCCN1CCCCC1)c1ccc(Nc2nccc(Nc3ccc(Oc4ccccc4)cc3)n2)cc1 | 58
32 | CC(C)CNCc1ccc(-c2ccc(CN(C(=O)NCCc3ccccc3)C3CCN(Cc4ccccc4)CC3)cc2)cc1.O=C(O)C(F)(F)F | 37
33 | CCC(C)NCCC(c1ccccc1)c1ccccc1O.Cl (stereo not given) | 4
34 | COc1ccc2nccc([C@@H](O)CN3CCC(NCC(O)Cc4ccccc4)CC3)c2c1.O=C(O)C(=O)O (stereo not given in full) | 5
35 | CC(C)(C)c1nn(-c2ccccc2)c2[nH]c(=O)c(CNC3CCCCC3)cc12 | 6
36 | Cc1cc(N2CCCC2)nc(Nc2ccc(NC(=O)COc3ccccc3)cc2)n1 | 43
37 | CN(C)CCOc1ccc(NC(=O)NC(C)(C)c2nc(-c3ccc(Cl)c(O)c3)c(-c3ccncc3)[nH]2)cc1.Cl | 22
38 | CCCCCCCn1c(=N)n(CC(O)c2ccc(Cl)c(Cl)c2)c2ccccc21.Cl (stereo not given) | 99
39 | O=C(Nc1cccc(-c2csc(NC(=O)c3ccc4ccccc4c3)n2)c1)c1ccc2ccccc2c1 | 3
40 | CCC(=O)c1c(C)n(-c2ncnc3c2nc(C)n3-c2ccc(C)cc2C)c2ccccc12 | 0

— ChEMBL document CHEMBL1157539, “Thousands of chemical starting points for antimalarial lead identification” (Nature, 2010)
